Compound activity (PubChem BioAssay)
Sampled rows, rich in hits. Any-hit rate of the full collection: about 6.7%.
KB-3-1 cytotox – kills parental KB-3-1 adenocarcinoma cells. KB-3-1 viability, CellTiter-Glo ATP luminescence, 72 h. Potency, µM (titrated, usually from 46.1 µM), actives largely listed as cytotoxic. hit rate 1.4% among 400,000. AID 1347075; note: % is set by controls: 0 for no effect and ±100 for the full control effect; nearly all actives have a fitted effect of over 60% in size
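Cytotoxicity measured as CellTiter-Glo luminescence after 72 h at 37 C. Compound titrations were pinned onto drug-naive KB-3-1 parental adenocarcinoma cells grown in DMEM with 10% FBS, and normalized data fitted to concentration-response curves.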
PINK1 expr mod – PINK1 expression modulation; PINK1 immunofluorescence, high-content cytometry, 24 h; Potency, µM (doses to about 76.6 µM), inactives show at the highest dose activation (PINK1 increase), most hits filed as activators; hit rate 0.2% among 410,000; active = well fitted activation curve with a large enough effect; inconclusive = small, poorly fitted or top-dose-only effect; cell line not stated here; note: % of control where 0% means no effect; nearly all actives have a fitted effect of over 65% in size
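Measures PINK1 amount and localization on or inside mitochondria by immunofluorescence. Stable cells get compounds at 5 concentrations for 24 hours before fixation and staining; CCCP controls included.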
KB-V1 MDR tox – KB-V1 MDR subline cytotoxicity | KB-V1 MDR cells viability, CellTiter-Glo, 72 h | Potency, µM (highest dose often 46.1 µM), hits mostly cytotoxic | hit rate 3.4% among 400,000 | AID 1347076; note: % is set by controls: 0 for no effect and ±100 for the full control effect; nearly all actives have a fitted effect of over 60% in size
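KB-V1 cells (P-gp-expressing MDR subline of KB-3-1) in phenol-red-free DMEM with 10% FBS were exposed to library compounds over a concentration series for 72 h at 37 degrees C. Viability read by CellTiter-Glo luminescence; concentration-effect curves fitted after normalization.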
MCF10A rerep – induces DNA re-replication in MCF 10a normal breast cells | Potency, µM (highest dose often 46.1 µM), for the others: top-dose activity, positive = re-replication, most hits filed as activators | MCF 10A DNA re-replication, Hoechst nuclear intensity, 48 h | hit rate 2.9% among 350,000; note: % of control where 0% means no effect; nearly all actives have a fitted effect of over 50% in size
SW480 rerep – inducers of DNA re-replication in SW480 colon cancer cells. SW480 DNA re-replication, Hoechst DNA content imaging, 48 h. Potency, µM (titrated, usually from 46.1 µM), for inactives: top-dose re-replication activation, actives largely listed as activators. hit rate 1.8% among 340,000. AID 624297; note: % of control where 0% means no effect; nearly all actives have a fitted effect of over 55% in size
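First, 250 cells per well were seeded. Next, compound or vehicle (23 nL) was pinned in, plates sat 48 hr at 37 C. Finally Hoechst was added for 40 min before fluorescence scanning.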
An asterisk follows results filed as active; i = inactive; ? = inconclusive; . = not tested or not shown; [ ] = dose if it differs, or a comment. Unless noted, calls come from the whole dose curve; as a rule, active = well fitted curve in the direction sought with a large enough effect; inconclusive = small, poorly fitted or top-dose-only effect, or another doubt; inactive = no such curve, though single readings can be large; an effect the other way counts as inactive or inconclusive. Potency is the fitted concentration of half-maximal effect.

SMILES	KB-3-1 cytotox	PINK1 expr mod	KB-V1 MDR tox	MCF10A rerep	SW480 rerep
COC(=O)C[C@]1(C(=O)OC)CN(C#N)N(c2ccc(Cl)cc2)C12c1ccccc1-c1ccccc12	5.2µM*	-2%	5.8µM*	5.2µM*	?
CCOC(=O)[C@]12Cc3ccccc3[C@H]1N(Cc1ccccc1)C(=O)c1cc(OC)ccc12	?	1%	?	.	.
Fc1ccc(C(OCCN2CCCC2)c2ccc(F)cc2)cc1	i	1%	?	?	0%
CCOC(=O)[C@]12Cc3cc(OC)ccc3[C@H]1N(C(C)C)C(=O)c1cc(OC)ccc12	10µM*	-1%	6.5µM*	.	.
CC[C@H]1CN2CCc3cc(OC)c(OC)cc3[C@H]2C[C@@H]1C[C@@H]1NCCc2cc(OC)c(OC)cc21	.	.	.	34%	?
CN1C(=S)CN=C(c2ccccc2)c2cc(Cl)ccc21	.	.	.	1%	-4%
C[C@@]12CCC(=O)C=C1C=C[C@H]1[C@H]3CC[C@](O)(CCC(=O)O)[C@]3(C)CC[C@@H]12	.	.	.	3%[20.6 µM]	-4%[20.6 µM]
N=C(N)c1c(O)n(C2CCCCC2)c(=O)n(C2CCCCC2)c1=O	21µM*	-5%	i	?	?
[O]=[Sb]([OH])([OH])[c]1ccccc1	?	0%	i	.	.
Cc1cc(C)c(N)cc1C	i	1%	i	?	?
Cc1ccc(-c2cc(-c3ccc(C)cc3)[n+](-c3ccc(C(=O)[O-])cc3)c(-c3ccc(C)cc3)c2)cc1	i	?	i	?	-3%
Cc1cc(NC(=O)COC(=O)c2c(C)nn(Cc3ccccc3Cl)c2C)no1	i	8%	i	?	?
COc1ccc(C2=NCC(=O)N(CC(=O)NCc3ccco3)c3sc4c(c32)CCCC4)cc1	i	-9%[38.3 µM]	i	-1%	1%
O=c1ccc2cc(O[C@H]3O[C@@H](CO)[C@@H](O)[C@@H](O)[C@@H]3O)c(O)cc2o1	.	.	.	?	2%[20.6 µM]
C[C@]12CC[C@H]3[C@@H](CCC4=CC(=O)CC[C@@]43C)[C@@H]1CC[C@@H]2C(=O)CO	?	0%	8.2µM*	?	?
O=[N+]([O-])c1ccc(N2CCCCCC2)c2nonc12	?	40µM*	?	?	10%[1.84 µM]
COC(=O)C1=C(c2ccc(-c3ccccc3)c(F)c2)C[C@@H]2CC[C@H]1N2C(=O)NCCOc1ccccc1Cl	?	0%	21µM*	1%	?
O=C(c1cc(C(=O)NCc2ccccc2)c(=O)n(Cc2ccccc2)c1)c1cc(Cl)ccc1O	?	1%	18µM*	?	11%
CCC1(CC)C(=O)NC(=O)NC1=O	.	.	.	-4%	1%
Cc1nn(-c2ccccc2)c2c1C(c1ccc3c(c1)OCO3)SCC(=O)N2 (stereo unspecified)	i	.	?	15µM*	24%
Cc1ccccc1N1C(=O)NC(=O)/C(=C\c2cc(Br)c(N3CCOCC3)o2)C1=O	i	?	i	7.3µM*	?
c1ccc2c(CN3CCCCCC3)c[nH]c2c1	15µM*	-2%	i	-7%	0%
Cc1onc(-c2ccccc2)c1C(=O)N[C@@H]1C(=O)N2C1SC(C)(C)[C@@H]2C(=O)O (stereo partly specified)	i	1%	i	-1%	?
COC(=O)C1=C(c2ccc(-c3ccccc3)c(F)c2)C[C@@H]2CC[C@H]1N2C(=O)NCCO	?	2%	?	15%	0%
O=c1c2ccccc2nc(/C=C/c2ccc(O)cc2)n1-c1ccccc1O	21µM*	0%	i	21µM*	17%
SMILES	KB-3-1 cytotox	PINK1 expr mod	KB-V1 MDR tox	MCF10A rerep	SW480 rerep
N#CSCC(=O)N1c2ccccc2CCc2ccccc21	?	-2%	23µM*	?	?
Cn1cc(C(=O)c2ccccc2)c2ccccc21	i	3%	i	16%	1%
COC(=O)c1cn(S(=O)(=O)c2ccccc2)c2ccccc12	i	10%	i	26µM*	?
Cc1ccccc1N1C(=O)NC(=O)/C(=C/c2ccc(N3CCOCC3)o2)C1=O	i	3%	i	?	17%
O=c1[nH]cnc2nc(-c3ccc(N(CCCl)CCCl)cc3)[nH]c12	?	7%	?	15µM*	9.2µM*
Cc1nn(Cc2ccccc2)c(Cl)c1C(=O)OCC(=O)Nc1cccc2ccccc12	?	?	16µM*	?	-1%
O=C(O)COc1ccc(Br)cc1C(c1c(C(=O)O)[nH]c2ccccc12)c1c(C(=O)O)[nH]c2ccccc12	i	0%	i	?	-32%
CCc1ccc(N2NC(=O)/C(=C/C=C/c3ccco3)C2=O)cc1	i	-1%	i	21µM*	17%
N#Cc1cc2c(nc1SCC(=O)Nc1cc(Cl)cc(Cl)c1)C1CCN2CC1	i	?	4.6µM*	2.3µM*	24%
COc1cc(-c2ccc(-[n+]3nc(-c4ccccc4)nn3-c3ccc([N+](=O)[O-])cc3)c(OC)c2)ccc1-[n+]1nc(-c2ccccc2)nn1-c1ccc([N+](=O)[O-])cc1	.	.	.	-1%	?
Cc1cccc(CN2CCN(c3ccc(Cl)cc3)CC2)c1	i	?	i	-11%	3%
CC(=O)OC1CC2(O)C3CCC4CC(O)CCC4(C)C3CCC2(C)C1C1=CC(=O)OC1 (stereo unspecified)	0.18µM*	-1%	?	?	1.6µM*
Cc1ccccc1-n1c(/C=C/c2ccc(O)cc2)nc2ccccc2c1=O	.	0%	.	.	.
Cc1[nH]n(-c2ccccc2)c(=O)c1C(c1ccc([N+](=O)[O-])cc1)c1c(C)[nH]n(-c2ccccc2)c1=O	?	40µM*	i	23µM*	-11%
c1ccc(CCCN2CCN(CCOC(c3ccccc3)c3ccccc3)CC2)cc1	?	-1%	10µM*	5.2µM*	?
CCOC(=O)c1c(C)n(Cc2ccc3c(c2)OCO3)c2ccc(O)cc12	i	.	i	?	-24%
CC(C)c1ccc(N2C(=O)NC(=O)/C(=C/C=C/c3ccco3)C2=O)cc1	15µM*	-2%	?	6.5µM*	?
Nc1c2c(nc3sc4c(c13)CCCCC4)CCCC2	29µM*	?	?	?	-2%
Cn1cc([N+](=O)[O-])c(C(=O)Nc2ccc3c(C(F)(F)F)cc(=O)oc3c2)n1	?	-1%	i	?	12µM*
